Assay outcomes (PubChem)
PLC-beta3 inh = PLC-beta3 (human) inhibition, primary screen; Q01970; 370,000 compounds, 0.18% hits; AID 720704; inhibition, % at 12.2 µM; Purified PLC-beta3, fluorogenic substrate, fluorescence; in the data active means inhibition above about 11%
Target sequence (Q01970 whole entry, looked up): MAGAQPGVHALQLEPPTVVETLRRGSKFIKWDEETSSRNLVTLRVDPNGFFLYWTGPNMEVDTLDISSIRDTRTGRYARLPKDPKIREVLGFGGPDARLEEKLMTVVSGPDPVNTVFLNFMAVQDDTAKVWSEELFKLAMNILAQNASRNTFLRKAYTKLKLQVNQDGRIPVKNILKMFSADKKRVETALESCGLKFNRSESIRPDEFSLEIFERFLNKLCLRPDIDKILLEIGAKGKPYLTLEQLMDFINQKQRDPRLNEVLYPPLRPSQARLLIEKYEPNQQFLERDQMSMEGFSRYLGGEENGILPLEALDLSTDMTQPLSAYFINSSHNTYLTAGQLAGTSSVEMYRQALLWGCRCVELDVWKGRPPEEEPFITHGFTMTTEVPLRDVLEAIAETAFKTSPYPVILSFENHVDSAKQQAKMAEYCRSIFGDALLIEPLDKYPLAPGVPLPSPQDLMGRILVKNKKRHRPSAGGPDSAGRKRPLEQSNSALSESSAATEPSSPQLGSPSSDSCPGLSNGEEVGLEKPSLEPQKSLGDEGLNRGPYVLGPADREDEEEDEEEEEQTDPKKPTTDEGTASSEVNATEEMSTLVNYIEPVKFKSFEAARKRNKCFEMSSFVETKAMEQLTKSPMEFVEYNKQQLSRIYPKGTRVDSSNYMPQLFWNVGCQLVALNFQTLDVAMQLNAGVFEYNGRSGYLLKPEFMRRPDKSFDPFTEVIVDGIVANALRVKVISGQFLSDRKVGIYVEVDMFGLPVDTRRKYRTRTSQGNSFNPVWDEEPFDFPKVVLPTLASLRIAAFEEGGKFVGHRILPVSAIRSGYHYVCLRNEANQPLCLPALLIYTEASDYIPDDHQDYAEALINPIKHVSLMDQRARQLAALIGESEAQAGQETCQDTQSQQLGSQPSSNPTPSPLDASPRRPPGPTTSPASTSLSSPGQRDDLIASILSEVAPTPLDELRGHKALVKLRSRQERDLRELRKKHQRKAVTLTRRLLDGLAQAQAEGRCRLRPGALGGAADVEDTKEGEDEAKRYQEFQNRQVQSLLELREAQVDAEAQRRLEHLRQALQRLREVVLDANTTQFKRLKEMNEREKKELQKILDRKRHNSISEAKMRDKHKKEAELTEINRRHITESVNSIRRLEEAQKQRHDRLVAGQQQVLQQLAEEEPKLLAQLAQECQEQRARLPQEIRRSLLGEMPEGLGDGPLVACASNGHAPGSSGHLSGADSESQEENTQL
PLCg1 inh = blocks human PLC-gamma1 enzyme activity | P19174 | purified PLC-gamma1, fluorogenic substrate, fluorescence | inhibition, % at 12.2 µM | 370,000 compounds, 0.84% hits | AID 720700
Cardio protect = modulators protecting cardiomyocytes from myocardial damage. protection from H2O2 cell death, % at 20 µM. 360,000 compounds, 0.63% hits. H9c2 cardiomyocytes, H2O2 injury protection, ATPLite, 2 h;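 active means compounds giving at least 50% protection of heart cells from peroxide-induced death in the single-dose screen, raw or plate-pattern-corrected value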
FAS-TE inh = FAS thioesterase (human) inhibition; P49327; recombinant FAS-TE, OMFH fluorogenic substrate, fluorescence endpoint; inhibition, % at 15 µM; 360,000 compounds, 0.67% hits; AID 602261;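 active means compounds whose normalised, plate-corrected inhibition of enzyme fluorescence in the single-dose primary screen is 50% or more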
PLCg1 ctr = PLC-gamma1 inhibition, counter-screen for PLC-beta3 hits; 3,300 compounds, 3.1% hits; purified PLC-gamma1, fluorogenic substrate, fluorescence; inhibition, % at 12.3 µM; AID 743258; shares compounds with PLCg1 inh
PLCb3 confirm = human PLC-beta3 inhibition, confirmation; shares compounds with PLCg1 inh; purified PLC-beta3, fluorogenic substrate fluorescence; inhibition, % at 12.3 µM; 3,300 compounds, 1% hits; in the data active means inhibition above about 11%
Large screens that a line does not name were inactive (follow-up assays come after a bar, where shown). In the library only some 2.2% were active in any assay of this set; here they are far more common. Unless noted, no stated cut-off is given here; in the data, active means inhibition above about 9.5%; inactive means the rest.

O=C(CNC(=O)c1ccccc1F)OCC(=O)c1ccc(Cl)s1	none
CCOC(=O)N1C(=O)C2(CCCCC2)N(c2ccccc2Cl)C1=S	PLCg1 inh 11.2 | PLCg1 ctr inactive | PLCb3 confirm inactive
O=C(Nc1ncccn1)C1CCCCC1	PLCg1 inh 10.7 | PLCg1 ctr inactive | PLCb3 confirm inactive
Fc1ccc(CN2CCN(c3ncc(Cc4ccccc4)cn3)CC2)c(Cl)c1	none (no result: Cardio protect, FAS-TE inh)
CC1Oc2ccccc2N(CC(=O)Nc2ccc3c(c2)OCCO3)C1=O (stereo unspecified)	PLCg1 inh 11 | PLCg1 ctr inactive | PLCb3 confirm inactive
Oc1c(C=NCc2ccncc2)sc2ccccc12	none (no result: Cardio protect, FAS-TE inh)
CCOCCCNC(=O)C(c1ccc(C)cc1)N(Cc1ccc2c(c1)OCO2)C(=O)CNC(C)=O (stereo unspecified)	PLCg1 inh 13 | PLCg1 ctr inactive | PLCb3 confirm inactive
O=C(CCCn1c(SCc2ccccc2F)nc2ccccc2c1=O)NCC1CCCO1 (stereo unspecified)	none
O=C(c1cc2ccccc2oc1=O)N1CCCCCCC1	none
C=CCC[C@H](Cc1ccc(F)cc1)C(=O)OC[C@H](Cc1c[nH]c2ccccc12)NC(=O)[C@@H](CC=C)CC(=O)N[C@H](CO)Cc1ccccc1	PLCg1 inh 12 | PLCg1 ctr inactive | PLCb3 confirm inactive
COc1ccc(OC)c(S(=O)(=O)Nc2ccc(C(=O)Nc3cc(C)on3)cc2)c1	none (no result: Cardio protect, FAS-TE inh)
Fc1ccc(C2=NOC(c3nnc(-c4ccccc4)o3)C2)cc1 (stereo unspecified)	PLC-beta3 inh 12 | PLCg1 ctr inactive | PLCb3 confirm inactive
CCCCCCn1cc(CN2CC(N(C)CC)CS2(=O)=O)nn1 (stereo unspecified)	none (no result: Cardio protect)
Cc1ccc(/C=C/C(=O)NCc2cccs2)cc1	PLC-beta3 inh 13 | PLCg1 ctr inactive | PLCb3 confirm inactive
Cc1nnc(N/N=C/c2cccc(OCc3ccc(Cl)c(Cl)c3)c2)n1N	PLC-beta3 inh 10.7, PLCg1 inh 13.3 | PLCg1 ctr inactive | PLCb3 confirm inactive
CC1=C(c2ccccc2)C(O)(c2ccccc2)C(C)C1=O (stereo unspecified)	PLCg1 inh 14 | PLCg1 ctr inactive | PLCb3 confirm inactive
Cc1nnc(N/N=C/c2ccccc2C(F)(F)F)n1N	none
Cc1ccc(C(OCC(O)CNCc2ccc(F)cc2)c2ccccc2)cc1 (stereo unspecified)	PLCg1 inh 17 | PLCg1 ctr inactive | PLCb3 confirm inactive
O=S(=O)(c1ccccc1)N(CC(F)(F)F)c1ccc(C(O)(C(F)(F)F)C(F)(F)F)cc1	PLCg1 inh 11.8 | PLCg1 ctr inactive | PLCb3 confirm inactive
CN(Cc1ccccc1)C(=O)c1cccc(NC(=O)Cc2ccc(NC(=O)C3CCN(C(=O)c4ccccc4)CC3)cc2)c1	none
COc1cc(NCCCn2cnc3c(OC)ncnc32)cc(OC)c1OC	none
COc1ccc(CNCC#Cc2ccc(C(F)(F)F)cc2)c(OC)c1	none (no result: Cardio protect, FAS-TE inh)
O=C(NNC(=O)c1nc(Cl)ccc1Cl)c1ccc(F)cc1	none
C=CCC[C@H](Cc1ccc(F)cc1)C(=O)OC[C@@H](Cc1c[nH]c2ccccc12)NC(=O)[C@H](CC=C)CC(=O)N(CCO)Cc1ccccc1	PLCg1 inh 12 | PLCg1 ctr inactive | PLCb3 confirm inactive
COc1ccc(-c2cc(C(=O)NN=Cc3ccc(O)c(OC)c3)[nH]n2)cc1	none (no result: Cardio protect, FAS-TE inh)
CCc1ccc(N=CC23c4ccccc4C(c4ccccc42)C2C(=O)N(c4ccc(OC)cc4)C(=O)C23)cc1 (stereo unspecified)	none
COC(=O)[C@]12C[C@H](CC(=O)N3CCN(C(=O)c4ccco4)CC3)C(=O)N(Cc3ccc(Cl)cc3Cl)C1=C[C@H](COCc1ccccc1)O[C@@H]2C	PLCg1 inh 13 (no result: Cardio protect, FAS-TE inh) | PLCg1 ctr inactive | PLCb3 confirm inactive
COc1ccc(CNC(=O)[C@@H](Cc2ccccc2)NC(=O)[C@H]2O[C@@H](n3ccc(=O)[nH]c3=O)[C@H](O)[C@@H]2O)cc1	none (no result: Cardio protect, FAS-TE inh)
O=C(O)c1cccc(Nc2nc(-c3cccnc3)nc3ccccc23)c1	none
Cc1ccc2c(c1)[C@H]1[C@H](CO2)[C@H](c2ccccc2)[C@]2(C)C(=O)N(Cc3ccc(F)cc3)CC(=O)N12	none
O=c1[nH]ncc(N/N=C\c2ccncc2)c1Cl	PLC-beta3 inh 10.6 | PLCg1 ctr inactive | PLCb3 confirm inactive
CC12CN(C(=O)c3ccc([N+](=O)[O-])cc3)CC(C)(CN(C(=O)c3ccc([N+](=O)[O-])cc3)C1)C2=O	none (no result: Cardio protect, FAS-TE inh)
COc1ccccc1C(=O)NC(=O)COc1ccc([N+](=O)[O-])cc1	PLCg1 inh 9.8 | PLCg1 ctr inactive | PLCb3 confirm inactive
Cc1nn(Cc2ccccc2)c(C)c1/C=N/NC(=O)CNc1cccc(C(F)(F)F)c1	PLCg1 inh 9.6 | PLCg1 ctr inactive | PLCb3 confirm inactive
CCc1cc2cc(C)cc(C)c2nc1SCC(=O)N1CCN(C(=O)c2ccco2)CC1	none
CC(=O)c1cccc(S(=O)(=O)N2CCC(C(=O)O)CC2)c1	none
Cc1ccc(Sc2nc3c(c(=O)[nH]c(=O)n3C)n2CCc2ccccc2)cc1	PLC-beta3 inh 13 | PLCg1 ctr inactive | PLCb3 confirm inactive
CCOc1ccc2nc(SCC(=O)Nc3ncccn3)[nH]c2c1	PLCg1 inh 10.9 | PLCg1 ctr inactive | PLCb3 confirm inactive
COc1cc(SC)ccc1C(=O)OCC(=O)N1CC(=O)Nc2ccccc21	none
COCCCN1C(=O)[C@H](CC(=O)N2CCSCC2)[C@]2(C(=O)OC)CCCCC=C12	none (no result: Cardio protect, FAS-TE inh)
Cc1ccc(-c2cc(N)n(-c3ccccc3)n2)cc1	none
O=C(Nc1ccc(N2CCN(C(=O)c3cccs3)CC2)c(Cl)c1)c1ccco1	PLCg1 inh 14 | PLCg1 ctr inactive | PLCb3 confirm inactive
CC(C)(C)OC(=O)N1CCC(CNC(=O)c2ccccc2)CC1	none
CC(=O)N1CCN(C(=O)c2cc3c(s2)CCC(C)C3)CC1 (stereo unspecified)	none
CCOc1ccccc1NC(=O)Nc1ccncc1	PLCg1 inh 9.8 | PLCg1 ctr inactive | PLCb3 confirm inactive
COc1cc(C=Nn2c(-c3cc(C)[nH]n3)n[nH]c2=S)cc(Br)c1O	none (no result: Cardio protect, FAS-TE inh)
Cc1cccc(NC(=O)Cn2c(=O)n(CCc3c[nH]c4ccccc34)c(=O)c3cccnc32)c1	PLCg1 inh 11 (no result: Cardio protect, FAS-TE inh) | PLCg1 ctr inactive | PLCb3 confirm inactive
CCn1c(C)nnc1SCC(=O)Nc1ccc2c(c1)OCCO2	PLCg1 inh 9.9 | PLCg1 ctr inactive | PLCb3 confirm inactive
CC(C)(C)NC(=O)c1cc(-c2ccccc2)n[nH]1	none
N#Cc1ccccc1OCC(=O)Nc1nnc(C2CC2)s1	none
O=C(O)C1CCCCC1C(=O)Nc1nccs1 (stereo unspecified)	PLCg1 inh 12 | PLCg1 ctr inactive | PLCb3 confirm inactive
c1ccc(CN2CCN(C(c3ccccc3)c3ccccc3)CC2)cc1	PLCg1 inh 11 | PLCg1 ctr inactive | PLCb3 confirm inactive
